Reference: PMC4336329 (PLoS ONE, 2015)
Screen size: about 310,000 compounds; about 14,000 (4.5%) showed an effect of 50% or more. The effect is printed as a negative number. This excerpt belongs to a sample that is enriched for strong results.

Each molecule was assayed against human ether-à-go-go-related gene (hERG) potassium channel (human, UniProt Q12809) (assay: primary screen, population patch clamp on CHO cells stably expressing hERG; higher = less effect of the substance).
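Note: peak tail current of the secondary pulse compared with the same well before compound.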

Chain of human ether-à-go-go-related gene (hERG) potassium channel (Q12809 whole entry, looked up): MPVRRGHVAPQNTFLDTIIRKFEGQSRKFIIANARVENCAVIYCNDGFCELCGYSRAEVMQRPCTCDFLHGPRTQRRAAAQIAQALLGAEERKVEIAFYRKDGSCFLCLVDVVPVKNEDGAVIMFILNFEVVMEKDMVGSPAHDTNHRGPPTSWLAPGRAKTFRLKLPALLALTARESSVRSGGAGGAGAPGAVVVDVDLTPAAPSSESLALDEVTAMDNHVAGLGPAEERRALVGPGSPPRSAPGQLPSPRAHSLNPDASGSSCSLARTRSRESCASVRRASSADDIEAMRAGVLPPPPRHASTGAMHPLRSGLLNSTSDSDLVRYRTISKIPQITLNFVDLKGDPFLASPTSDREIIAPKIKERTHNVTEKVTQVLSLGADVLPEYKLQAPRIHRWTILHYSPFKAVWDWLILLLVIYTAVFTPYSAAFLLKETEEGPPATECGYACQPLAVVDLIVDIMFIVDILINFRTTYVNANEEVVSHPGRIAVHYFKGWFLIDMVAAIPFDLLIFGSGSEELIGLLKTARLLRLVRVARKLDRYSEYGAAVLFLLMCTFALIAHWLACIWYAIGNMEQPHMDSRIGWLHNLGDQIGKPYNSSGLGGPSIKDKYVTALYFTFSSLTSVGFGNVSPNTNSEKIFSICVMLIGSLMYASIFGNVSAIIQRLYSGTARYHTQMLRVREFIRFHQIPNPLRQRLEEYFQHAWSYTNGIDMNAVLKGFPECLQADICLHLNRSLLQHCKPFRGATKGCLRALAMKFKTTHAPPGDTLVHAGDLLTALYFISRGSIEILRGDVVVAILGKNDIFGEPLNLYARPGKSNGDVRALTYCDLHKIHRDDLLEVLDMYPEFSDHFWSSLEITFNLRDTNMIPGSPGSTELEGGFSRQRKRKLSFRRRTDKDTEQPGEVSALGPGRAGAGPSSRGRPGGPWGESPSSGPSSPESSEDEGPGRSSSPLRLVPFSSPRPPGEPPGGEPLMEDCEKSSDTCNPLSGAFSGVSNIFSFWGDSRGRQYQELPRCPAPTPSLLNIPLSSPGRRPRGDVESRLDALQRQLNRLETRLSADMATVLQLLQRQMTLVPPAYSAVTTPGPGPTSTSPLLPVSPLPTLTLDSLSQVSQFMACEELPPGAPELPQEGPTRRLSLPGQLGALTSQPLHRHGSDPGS

| SMILES | hERG current change (%, negative = inhibition) at 10uM |
| --- | --- |
| CN1CCN(S(=O)(=O)c2ccc(NC(=O)c3ccccc3Cl)cc2)CC1 | 8.9% |
| O=C(NCCCN1CCN(c2cccc(Cl)c2)CC1)C1(S(=O)(=O)c2ccc(Cl)cc2)CC1 | -71% |
| CCOC(=O)c1ccc(NC(=S)N(CCN(C)C)Cc2cccs2)cc1 | -9.16% |
| O=C(NCc1ccccc1)c1ccc(Cl)cc1 | 2.26% |
| CCCNC(=O)CN(Cc1ccccc1F)S(=O)(=O)c1ccc(C)cc1 | -6.17% |
| COc1ccc(S(=O)(=O)N2CCc3ccccc32)cc1C(=O)Nc1ccc(C(N)=O)cc1 | 9.8% |
| CCC1=[N+](CC(=O)c2ccc(Br)cc2)CCn2c(C)ccc21.[Br-] | -6.76% |
| CCOCCCNC(=O)c1cc(Sc2ccc(C)cc2)nc2ccccc12 | -19.3% |
| O=C(O)CCCN1C(=O)C2C3c4ccccc4C(c4ccccc43)[C@@H]2C1=O (stereo partly shown) | 13% |
| C=CCOc1ccccc1CN1CCC(n2nccc2NC(=O)c2ccccc2)CC1 | -64.4% |
| COc1ccc2ccccc2c1/C=N/N1C(=O)CSC1=S | 16.7% |
| O=C(OCC(=O)N(CCc1ccccc1)Cc1ccccc1)c1cc(S(=O)(=O)N2CCOCC2)ccc1F | -10.8% |
| CCCCNC(=O)CCC(=O)Nc1ccc2nc(N3CCCCC3)cc(C)c2c1 | -18.5% |
| COc1ccc(N2CCN(C(=O)c3cn(Cc4ccccc4)nc3-c3cccnc3)CC2)cc1 | -33.3% |
| CC1CCN(c2nc3ccc(C(=O)NCCCN4CCCCC4C)cc3s2)CC1 (stereo not shown) | -59% |
| CCOc1ccc2nc(NC(=S)N(C)C)sc2c1 | 13% |
| CC1(C)Cc2c(cnn2-c2ccccc2)C(NC(=O)CCN2CCCC2=O)C1 (stereo not shown) | 6.21% |
| CCc1nc(NCCN2CCOCC2)c2oc3ccccc3c2n1.Cl | -28.2% |
| Cc1cccc(C2(c3cccc(C)c3)CC2C(=O)NCC2CCCO2)c1 (stereo not shown) | -6.94% |
| CN1c2ccsc2/C(=N/NC(=O)c2c(F)cccc2F)CS1(=O)=O | 4.31% |
| COc1cc2c(cc1NC(=O)C(C)OC(=O)/C=C/c1ccc(OC(F)F)cc1)oc1ccccc12 (stereo not shown) | 7.07% |
| COc1cccc(-c2cccc(NC(=O)C3CCN(Cc4ccc(C)o4)CC3)c2)c1 | -39.4% |

| SMILES | hERG current change (%, negative = inhibition) at 10uM |
| --- | --- |
| Cc1nn(-c2ccccc2)c(Cl)c1C(=O)N1CCN(c2ncnc3c2cnn3-c2ccccc2)CC1 | -29.1% |
| Cc1nnsc1C(=O)NNc1ccc(C(C)(C)C)cc1 | 14.1% |
| COc1ccc(NC(=O)CNS(=O)(=O)c2ccccc2)cc1Cl | 4.28% |
| CCC(=O)OCCn1c(Br)nc2c1c(=O)[nH]c(=O)n2C | -0.796% |
| COC(=O)[C@@]12CCCCN1[C@H](c1ccc(SC3CCCCC3)c(OC)c1)[C@@H]1C(=O)N(C)C(=O)[C@@H]12.O=C(O)C(F)(F)F | 19.8% |
| COCCN(C(=O)CCC(=O)Nc1cc(C)on1)C(C(=O)NC1CCCC1)c1ccccc1C (stereo not shown) | 14.7% |
| Cc1cccc2cc(-c3nc4c(C)cccn4c3NCc3ccco3)c(=O)[nH]c12 | -11.5% |
| O=C(c1ccc(Cl)c(S(=O)(=O)N2CCCCC2)c1)N1CCCCC1 | -31.7% |
| CCOC(=O)C1CCN(C(=O)c2cn(C)c(=O)c3cc(OC)c(OC)cc23)CC1 | -11.3% |
| Cc1[nH]c2ccccc2c(=O)c1SC(F)(F)C(F)C(F)(F)F (stereo not shown) | -5.97% |
| O=C(CN1CCC(Cc2ccccc2)CC1)N1CCc2ccccc2C1 | -69.3% |
| COC(=O)c1ccccc1NC(=O)COC(=O)c1cccnc1 | 6.42% |
| Cc1cc(N2CCCCC2)nc2ccc(NC(=O)c3ccc(Br)o3)cc12 | -52.9% |
| Cc1c(NC(=O)CN2CCN(c3ccc(O)cc3)CC2)c(=O)n(-c2ccccc2)n1C | 21% |
| CCN1CCCC1CNCC(=O)Nc1ccc(OC(F)(F)F)cc1.O=C(O)C(=O)O (stereo not shown) | -70.7% |
| Cc1cc(C)nc(N(C#N)Cc2ccccc2)n1 | -4.34% |
| COc1cc(C(C)=O)ccc1OCC(=O)Nc1ccc2nc(C)sc2c1 | 13.4% |
| O=C(c1cc(=O)c2ccccc2o1)N1CCN(c2ccccc2)CC1 | 1.71% |
| COc1ccc(NC(=O)CCS(=O)(=O)c2ccc3c(c2)CCCN3C(C)=O)cc1 | 9.92% |
| COc1ccc(CNCCC(c2ccc(OC(C)C)cc2)C(C)C)cc1OC (stereo not shown) | -74.5% |
| Cc1cc(C)n2cc(CSc3nnnn3-c3ccccc3)nc2n1 | -56.3% |
| CCOc1cc(C(=O)CCC(=O)OCC(=O)Nc2ccc(C)c(S(=O)(=O)N(C)C)c2)ccc1O | -32.7% |

| SMILES | hERG current change (%, negative = inhibition) at 10uM |
| --- | --- |
| O=C(c1cccc(S(=O)(=O)NCCOc2ccccc2)c1)N1CCN(c2ncccn2)CC1 | -37.6% |
| COc1ccc(C2C3=C(CC(C)(C)CC3=O)Oc3ncn(CCCn4ccnc4)c(=N)c32)cc1 (stereo not shown) | -16.6% |
| CS(=O)(=O)N1CCC(C(=O)Nc2ccc(C(F)(F)F)cc2)CC1 | 12.4% |
| CCOC(=O)c1[nH]c2ccccc2c1N=C(C)N(CC)CC | -54.7% |
| Cc1ccn2c(NCc3ccccc3)c(-c3cccs3)nc2c1 | 12.5% |
| Cc1cccc[n+]1CC(=O)c1ccc(NC(=O)c2ccccc2)cc1.[Br-] | 28.6% |
| O=C(c1ccccc1)c1ccc(NCCCn2ccnc2)c([N+](=O)[O-])c1 | -81.3% |
| CCCCc1ccc(N/C(N)=N/c2nc(C)cc(C)n2)cc1 | -70.1% |
| C=CCN(CC(=O)NCc1ccc(F)cc1)C(=O)c1csnn1 | -18.2% |
| O=C(CCCCCN1C(=O)c2cccc3cccc(c23)C1=O)NCCCO | -1.71% |
| COc1ccc(NC(=O)CN(C)S(=O)(=O)c2ccc3c(c2)n(C)c(=O)c(=O)n3C)cc1 | 14% |
| CN1CCN(CC(O)Cn2c3ccccc3c3ccccc32)CC1.O=C(O)C(=O)O (stereo not shown) | 3.46% |
| COc1cccc(-c2cccc(NC(=O)C3CCN(Cc4ccc(CO)o4)CC3)c2)c1 | -32.5% |
| CC1(c2nnc(-c3ccccc3)o2)CC(c2ccc([N+](=O)[O-])cc2)=NO1 (stereo not shown) | 4.53% |
| COc1ccc(C(=O)NC2CCCCC2)cc1OC1CCN(C(C)C)CC1 | -69.7% |
| CCOc1ccc(-c2nc(C)sc2CC(=O)O)cc1 | 11% |
| CC1=C(C(=O)OCC2CCCO2)C(c2cccc(C(F)(F)F)c2)C2=C(CC(c3ccco3)CC2=O)N1 (stereo not shown) | 6.09% |
| Cc1ccc(-n2nc(C)c3c(C)c(CCC(=O)O)c(C)nc32)cc1 | 12.6% |
| Cn1nc(C(=O)Nc2ccccc2)c2c1-c1ccccc1S(=O)(=O)C2 | -0.138% |
| Cc1cc(=O)[nH]c(COc2ccccc2)n1 | 17.2% |
| Cc1nn(Cc2ccc(Cl)cc2)c(Cl)c1/C=N/NC(=O)c1cccnc1 | -45.2% |
| O=C(c1ccccc1)N(Cc1cccnc1)C1(C(=O)Nc2ccccc2)CCCCC1 | 5.29% |

| SMILES | hERG current change (%, negative = inhibition) at 10uM |
| --- | --- |
| CC(Sc1nnc(C2CC2)n1C1CC1)C(=O)Nc1cccc(S(=O)(=O)N(C)C)c1 (stereo not shown) | -19.5% |
| Cc1ccc2[nH]c(=O)c(CN(CCc3ccccc3)Cc3nnnn3CC3CCCO3)cc2c1 (stereo not shown) | -16% |
| O=C(O)Cn1nc2c3c(cccc3c1=O)-c1ccccc1-2 | 8.18% |
| COc1cc(Cl)ccc1OCc1cc(C(=O)NC(C)Cc2cnccn2)no1 (stereo not shown) | -53.8% |
| CCOc1ccc(-c2nc(C#N)c(NCC(C)C)o2)cc1 | 7.61% |
| COc1ccc(-c2cc(NCc3ccccn3)n3ncnc3n2)cc1 | -23.5% |
| O=[N+]([O-])c1cc(C(F)(F)F)ccc1NC1CCN(Cc2ccccc2)CC1 | -68% |
| Cc1cccc2sc(NC(=O)C3CCN(C(=O)c4ccco4)CC3)nc12 | -71.6% |
| COc1cccc(CC(=O)Nc2ccccc2N2CCCC2)c1 | -5.39% |
| COc1cccc(/C=C/C(=O)OCC(=O)Nc2ccc(Cl)cn2)c1 | 28.1% |
| CCN(CC)C(=O)C(C(=O)c1cccc([N+](=O)[O-])c1)n1cc(Cl)ccc1=O (stereo not shown) | 24.8% |
| CC(C)OC(=O)CSc1nnc(CNc2ccc(Cl)cc2)n1Cc1ccccc1 | -33% |
| CCCn1c2ccccc2c2cnn(CC(=O)N3CCOCC3)c(=O)c21 | -13.7% |
| O=C(CSc1ncccc1-c1nc2ccccc2[nH]1)Nc1ccc2c(c1)OCCO2 | -30.8% |
| CC(C)C[C@H](NC(=O)c1nc[nH]c1C(=O)N1CC[NH2+]CC1)C(=O)OCc1ccccc1.[Cl-] | 20.5% |
| O=C(NNC(=O)c1ccccc1-n1cccc1)c1ccccc1 | -18.3% |
| Cc1cccc(CC2SC(N3CCN(c4ccccc4)CC3)=NC2=O)c1 (stereo not shown) | -53.5% |
| O=C(NC1CC1)C1CCN(c2nc3ccccc3s2)CC1 | -5.63% |
| CCSc1nnc(N2C(=O)CC(c3ccsc3)C3=C2CC(C)(C)CC3=O)s1 (stereo not shown) | -6.24% |
